Our source for the growth values is PubChem BioAssay (NCI).

Compounds without any hit were thinned out: in the full panel of roughly 83,000, 20% have a hit.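 In brief: 96-well plates, 48 h treatment, single concentration, percent growth endpoint.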 A number with no mark means an inactive call. Active and inactive are the calls of the source. How the source made its calls: active means growth percent below 10; inactive means the rest.

For this assay, the system named is HOP-92 NSCLC. The assay can be described thus: NCI-60 one-dose screen, 48 h (100 = growth as untreated, 0 = no growth, -100 = all killed). The settings on record: 10 µM unless noted.
With `O=C(/C=C/c1ccc(Cl)cc1)c1ccc(NC(=O)N2CCN(c3cc4c(cc3F)c(=O)c(C(=O)O)cn4C3CC3)CC2)cc1`, the growth was 92.9%. For `O=C(/C=C(/C=C/c1csc2ccccc12)OB(F)F)/C=C/c1csc2ccccc12` the value was 44.6%; for `CN1CCN(C(=O)[C@]23CCC(C)(C)C[C@H]2C2=CC[C@@H]4[C@@]5(C)C/C(=C/c6cccnc6)C(=O)C(C)(C)[C@@H]5CC[C@@]4(C)[C@]2(C)CC3)CC1`, 40.7%; for `CC1=CCC(OC(=O)C(C)(O)CCC(O)(C(=O)OC2(C)C=CC(O)(C(C)C)CC2)C(C)C)(C(C)C)CC1` (configuration not stated), 109%. Next, `NC1=NN=C(N)C1=Cc1cc2ccccc2n2nnnc12`: 87.4%; `COc1ccc(NC(N)=NCCCOc2ccc(F)cc2)cc1`: 80.8%. In the case of `O=C1c2ccc3c4c(ccc(c24)C(=O)N1CCCNCc1ccccc1)C(=O)N(CCCNCc1ccccc1)C3=O`, the growth is -12.5% (active). For `O=C(NCCNc1nccc(-c2c(-c3cccc(F)c3)nc3sccn23)n1)c1ccc(Cl)cc1` the value was 87.1%; for `C=C1C(=O)O[C@H]2[C@H]1CC/C(COC(=O)NCCc1c[nH]c3ccc(OC)cc13)=C\CC[C@@]1(C)O[C@@H]21`, -8.74% (active).

For the molecule `COc1cc(CC(=O)c2ccc(O)c(OC)c2)ccc1O`, the growth is 84.5%.

Turning to `CCN(CC)c1ccc(/C=N/NC(=O)CSc2nc3ccccc3c(=O)n2CCc2ccc(S(N)(=O)=O)cc2)c(O)c1`, the growth is 46.8%.

Consider `Cc1ccc(-n2c3c(c(-c4ccccc4)c2-c2ccccc2)C2=NCCN2C=N3)cc1`, for which the growth was 87%.
